In PubChem BioAssay (EPA / NIEHS):
Results filed as inconclusive are left out. Active and inactive are the calls of the source. The calls were made as follows: active = hit-call score of the fitted dose curve at least 0.9, where 1 is the maximum; inconclusive = response in the unintended direction; inactive = score below 0.9.

Read-out: Glyceraldehyde-3-phosphate dehydrogenase (Homo sapiens) (UniProt P04406)
Assay: CLD_GAPDH_48hr: CellzDirect (CLD) Gene Expression Assay for Baseline Control (Glyceraldehyde 3-phosphate dehydrogenase) at 48 hours (AID 2283706);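 also: active means higher GAPDH mRNA than DMSO vehicle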
Procedure: CLD_48hr is a cell-based, multiplexed-readout assay that uses hepatocyte, a human liver primary cell, with measurements taken at 48 hours after chemical dosing in a 96-well plate.CLD_GAPDH_48hr is one of 16 assay component(s) measured or calculated from the CLD_48hr assay. It is designed to make measurements of mRNA induction, a form of inducible reporter, as detected with chemiluminescence signals by Quantitative Nuclease Protection Assay (qNPA) technology.Data from the assay component CLD_GAPDH_48hr was analyzed at the endpoint, CLD_GAPDH_48hr, in the positive analysis fitting direction relative to DMSO as the negative control and baseline of activity. Using a type of inducible reporter, gain-of-signal activity can be used to understand changes in the reporter gene as they relate to the gene GAPDH. Furthermore, this assay endpoint can be referred to as a secondary readout, because this assay has produced multiple assay endpoints where this one serves a background control function. To generalize the intended target to other relatable targets, this assay endpoint is annotated to the background measurement intended target family, where subfamily is baseline control.
Human hepatocyte cultures were treated daily for two consecutive days with fresh dosing solutions containing appropriate concentrations of the 320 ToxCast chemicals (chemical identities were blinded to CellzDirect and other ToxCast collaborators), vehicle control (0.2% DMSO), and positive control inducers as summarized in Table 1. Due to the large number of treatment groups and chemicals examined, the ToxCast chemicals were divided into two groups (spanning two independent cultures of hepatocytes from separate donor preparations (Hu778: ToxCast plates 1 and 2; Hu776: ToxCast plates 3 and 4). Each preparation of human hepatocyte cultures was treated with respective vehicle control, medium only control, set of six positive controls/reference chemicals for the five hepatic receptor pathways, and a subset of eight of the ToxCast chemicals (indoxacarb, pyrithiobac-sodium, norflurazon, cyhalofop-butyl, methomyl, thiram, acetochlor, and propiconazole). These replicate data, coupled with internal replicates designed within the blinded ToxCast chemical library, provided additional data to evaluate interindividual differences between hepatocyte preparations and their potential impact on chemical profiles.Cell morphology and integrity were evaluated using phase-contrast microscopy as an indicator of hepatocyte cell health (Tyson & Green, 1987). Cultures for each treatment group (i.e., media, vehicle [0.2% DMSO], positive control inducers [multiple concentrations], and the ToxCast chemicals [multiple concentrations]) were observed and cell morphology was assessed relative to vehicle control cultures at each harvest time point (0, 6, 24, or 48 h). […] Images were evaluated at the conclusion of the study to assess changes in cell integrity and account for the effects of chemical exposure on uncharacteristic changes in concentration-dependent gene expression profiles. The results from these determinations of apparent cytotoxicity were annotated (yes/no) alongside the corresponding qNPA data for reference.At the conclusion of each treatment period, hepatocyte cultures (96-well) were washed with 1 volume of HBSS, lysed by addition of 25 ul ArrayPlate lysis buffer (HTG, Tucson, AZ), and 70 ul/well of Denaturation Oil, denatured by incubation at 95C for 10 min, and frozen at approximately -70C until analysis by nuclease protection assay (qNPA) (Roberts et al., 2007). For qNPA analysis, cell lysates were thawed at 50C for approximately 30 min, qNPA probes were added, and samples were incubated at 95C for 10 min to begin the detection process by denaturing the target RNA, dissociating the duplexes and secondary structure hybridization. At the conclusion of the hybridization period, S1 nuclease reagent was added to each sample to digest all nonprotected nucleotides at 50C for 60-90 min. […]

Glyceraldehyde-3-phosphate dehydrogenase (Homo sapiens), sequence (P04406 whole entry, looked up): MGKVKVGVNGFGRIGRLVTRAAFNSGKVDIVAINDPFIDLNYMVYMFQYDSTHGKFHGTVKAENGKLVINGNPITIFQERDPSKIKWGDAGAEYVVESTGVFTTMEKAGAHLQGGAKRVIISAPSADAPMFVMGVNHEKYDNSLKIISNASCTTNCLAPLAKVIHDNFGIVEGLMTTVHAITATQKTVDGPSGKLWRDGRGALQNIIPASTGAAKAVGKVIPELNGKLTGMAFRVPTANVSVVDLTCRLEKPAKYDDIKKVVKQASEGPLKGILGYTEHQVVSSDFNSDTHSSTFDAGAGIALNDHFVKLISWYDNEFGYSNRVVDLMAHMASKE

Question: Which outcome does the source give for `S=C(S)NCCNC(=S)S.[Mn+2].[S-]C([S-])=NCCN=C([S-])[S-].[Zn+2]` here?
Answer: inactive

Question: For `CCCCCCC(C)OC(=O)COc1nc(F)c(Cl)c(N)c1Cl` (stereo not drawn), which outcome is on record?
Answer: inactive

Question: With `CC(C)(c1ccc(O)cc1)c1ccc(O)cc1` as the compound, how does the outcome read?
Answer: inactive

Question: `OB(O)O` was tested. Which outcome did it give?
Answer: inactive

Question: With `CCOC(=O)COc1cc(-n2ncc(C(F)(F)F)c(C)c2=O)c(F)cc1Cl` as the compound, how does the outcome read?
Answer: inactive

Question: For `CCOC(=O)C(C)Oc1ccc(Oc2nc3ccc(Cl)cc3o2)cc1` (stereo not drawn), which outcome is on record?
Answer: inactive

Question: How did the outcome turn out when `COC(=O)c1ccccc1C(=O)O` was run?
Answer: inactive

Question: For `CCN(CC)C(=O)c1cccc(C)c1`, which outcome is on record?
Answer: inactive

Question: `CCNc1nc(N)nc(Cl)n1` was tested. Which outcome did it give?
Answer: inactive

Question: `COCCO` was tested. Which outcome did it give?
Answer: inactive

Question: For `COC(=O)c1ccc(I)cc1S(=O)(=O)NC(=O)Nc1nc(C)nc(OC)n1`, which outcome is on record?
Answer: inactive

Question: `COc1nc(C)nc(NC(=O)NS(=O)(=O)c2ccccc2OCCCl)n1` was tested. Which outcome did it give?
Answer: inactive

Question: How did the outcome turn out when `COC(=O)c1cccc(C)c1S(=O)(=O)NC(=O)Nc1nc(OCC(F)(F)F)nc(N(C)C)n1` was run?
Answer: inactive

Question: With `N#CSCSc1nc2ccccc2s1` as the compound, how does the outcome read?
Answer: inactive

Question: With `COC(=O)c1ccc(CNS(C)(=O)=O)cc1S(=O)(=O)NC(=O)Nc1nc(OC)cc(OC)n1` as the compound, how does the outcome read?
Answer: inactive

Question: With `CCCOC(=O)c1ccc(C(=O)OCCC)nc1` as the compound, how does the outcome read?
Answer: inactive

Question: With `CCCCOC(=O)C(C)Oc1ccc(Oc2ccc(C(F)(F)F)cn2)cc1` (stereo not drawn) as the compound, how does the outcome read?
Answer: inactive

Question: How did the outcome turn out when `CCCCC(CC)COC(=O)c1ccccc1C(=O)O` (stereo not drawn) was run?
Answer: inactive

Question: How did the outcome turn out when `CCCCCOC(=O)COc1cc(N2C(=O)C3=C(CCCC3)C2=O)c(F)cc1Cl` was run?
Answer: inactive

Question: With `O=C(O)C1(C(=O)Nc2ccc(Cl)cc2Cl)CC1` as the compound, how does the outcome read?
Answer: inactive

Question: For `CCCOC(=O)NCCCN(C)C`, which outcome is on record?
Answer: inactive

Question: `Oc1ccc(C(c2ccc(O)cc2)C(Cl)(Cl)Cl)cc1` was tested. Which outcome did it give?
Answer: inactive

Question: How did the outcome turn out when `CCSC(=O)N(CC(C)C)CC(C)C` was run?
Answer: inactive

Question: For `CCCN(CCC)C(=O)SCC`, which outcome is on record?
Answer: inactive

Question: How did the outcome turn out when `CC1(C)C(C=C(Cl)Cl)C1C(=O)OCc1cccc(Oc2ccccc2)c1` (stereo not drawn) was run?
Answer: inactive

Question: Which outcome does the source give for `CCC(O)=C1C(=O)CC(C(=O)O)CC1=O` (stereo not drawn) here?
Answer: inactive

Question: `CCC(C)OC(=O)N1CCCCC1CCO` (stereo not drawn) was tested. Which outcome did it give?
Answer: inactive

Question: For `C#CCOC(=O)[C@@H](C)Oc1ccc(Oc2ncc(Cl)cc2F)cc1`, which outcome is on record?
Answer: inactive

Question: `C=CCOC(Cn1ccnc1)c1ccc(Cl)cc1Cl` (stereo not drawn) was tested. Which outcome did it give?
Answer: inactive

Question: With `COC(=O)c1c(Cl)nn(C)c1S(=O)(=O)NC(=O)Nc1nc(OC)cc(OC)n1` as the compound, how does the outcome read?
Answer: inactive

Question: With `Cc1nn(C)c(Oc2ccccc2)c1C=NOCc1ccc(C(=O)OC(C)(C)C)cc1` as the compound, how does the outcome read?
Answer: inactive

Question: For `S=C([S-])NCCNC(=S)[S-].[Mn+2]`, which outcome is on record?
Answer: inactive

Question: How did the outcome turn out when `CCOC(=O)[C@H](C)Oc1ccc(Oc2nc3ccc(Cl)cc3o2)cc1` was run?
Answer: inactive
